# The whole screen tested about 420,000 compounds, of which about 50,000 (12%) were called active. Roughly 26% stayed inconclusive and do not appear here. The full list was thinned out, with actives kept by preference. Values without a mark were called inactive. Calls follow the shape of the dose curve; as a rule, active = well fitted inhibition curve with a large enough effect; inconclusive = small, poorly fitted or top-dose-only effect; inactive = flat fitted curve, though single readings scatter.
# Assay: qHTS for Inhibitors of human tyrosyl-DNA phosphodiesterase 1 (TDP1): qHTS in cells in presence of CPT; also: nearly all actives have a fitted effect of over 55% in size
# Conditions: chicken DT40 Tdp1-/-;hTDP1 cells + 20 nM CPT, ATP luminescence, 48 h; series mostly up to 46.2 µM; activity change, negative = growth inhibition: at the top concentration
# In short: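 Cell growth measured by CellTiter-Glo luminescence after a minimum 48 h, 37 C compound exposure with 20 nM CPT in Tdp1-knockout DT40 cells stably expressing hTDP1, seeded 400/well; qHTS titration format.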
# % is scaled to controls: 0 for no effect and ±100 for the full control effect; potency is read from the fitted curve at half-maximal effect.
Structure (SMILES),"activity change, negative = growth inhibition [%]",Potency
COc1cc(-c2cc(C(=O)OCC(=O)Nc3ccc4c(c3)OCO4)c3ccccc3n2)cc(OC)c1OC,-18.6,–
CCOc1ccc2c(c1)c(=O)c(S(=O)(=O)c1ccc(C)cc1)cn2CC,–,18.4 µM (active)
Cc1nn(C)c(Cl)c1CN1CCC(n2nccc2NC(=O)C2CCCC2)CC1,-1.25,–
O=S1(=O)CC(N2CCN(CCO)CC2)CN1Cc1cn(Cc2cccc(Cl)c2)nn1 (configuration not stated),-12.2,–
COc1ccc2c(c1)C(=O)Nc1cc(Cl)ccc1N2,11.6,–
O=C1CCCc2c1nc(-c1cccc(Cl)c1)n2O,-22.1,–
Cc1ccc(NC(=O)CCCn2c(=O)c3cccn3c3ccccc32)cc1Cl,-24.8,–
CCc1nc2ccc(C(=O)Nc3cc(-c4ccccc4)ccc3OC)cn2c1N(CC)CC(=O)N(C)C,–,14.6 µM (active)
COc1ccc(C2CC(c3cccs3)=NN2C(=O)CCC(=O)O)cc1OC (configuration not stated),6,–
COc1ccc2[nH]cc(CCNc3ncnc4ccc(-c5ccc(C(=O)N(C)C)cc5)cc34)c2c1,–,20.6 µM (active)
CC(Sc1nc2c([nH]c3ccccc32)c(=O)n1C)c1ccccc1 (configuration not stated),–,11.6 µM (active)
CC(NC(=O)COC(=O)CCC(=O)c1ccc(Cl)cc1)c1ccccc1 (configuration not stated),-8.03,–
COCCN1C(=O)N[C@@H](CCc2ccccc2)[C@H](C(C)=O)[C@H]1C,-26.2,–
CCOc1ccccc1NC(=O)CCc1ccc(C)o1,17,–
COc1cc(C(=O)OCc2cc(=O)n3ccsc3n2)ccc1OC(C)C,–,23.1 µM (active)
CCN(CC)S(=O)(=O)c1ccc(OC)c(NC(=O)CCc2c(C)noc2C)c1,1.45,–
CC(=O)c1sc(N/N=C\c2ccc(C)cc2)nc1C,-16.8,–
CCOC(=O)/C=c1\s/c(=C\c2ccccc2OC)c(=O)n1CC(=O)N1CCOCC1,–,inactive
Cc1ccc(-c2ccc(CCC(=O)O)n2-c2ccc(C(N)=O)cc2)cc1,-23.8,–
Cc1ccccc1CNC(=O)CCC(=O)N1Cc2ccccc2Oc2ncccc21,-15.2,–
COc1cccc(C(=O)Nc2ccc(NC(=O)c3ccco3)cn2)c1,-16.7,–
O=C(CNS(=O)(=O)c1ccccc1)NCC(=O)OCc1ccccc1F,-28.2,–
O=C(Nc1ccc(Cl)cc1)Nc1ccc(C(=O)N2CCOCC2)cc1,-16.9,–
NS(=O)(=O)c1ccc(CCNC(=O)c2ccc([N+](=O)[O-])cc2[N+](=O)[O-])cc1,-18.8,–
COc1ccc(C(=O)O)cc1S(=O)(=O)NC1CCN(Cc2ccccc2)CC1,14.9,–

Structure (SMILES),"activity change, negative = growth inhibition [%]",Potency
CCOC(=O)/C=C/CN(C(=O)OC(C)(C)C)S(=O)(=O)N1CC=CC1,-2.23,–
CC1(C)OC(=O)C2=C(C[C@@H](C3CC3)O[C@H]2c2ccc(Cl)cc2)O1,-2.98,–
Cn1cc(CN2CCC(C(O)CCc3ccccc3)CC2)c(-c2ccccc2F)n1 (configuration not stated),10.5,–
Cc1ccc(CNC(=O)CCC(=O)N2CC(C)Sc3ccccc32)cc1 (configuration not stated),-27.6,–
Cc1ccc(CNS(=O)(=O)c2ccc(-c3cc(C(F)(F)F)on3)s2)cc1,-20.9,–
Cc1ccc(-c2nc(Cn3c(=O)cc(-c4ccccc4)c4c(C)nn(C)c43)c(C)o2)cc1,-16.3,–
CC(=O)Nc1ccccc1Sc1ccc2c3c(cccc13)C(=O)N(c1ccc(C)cc1)C2=O,–,11.6 µM (active)
CC(C)C(=O)Nc1nnc(Sc2ccc(N(C)C)cc2)s1,-0.75,–
CCC1(CC)C(=O)C2=C3C1[C@H](C(=O)OC)C=C(C(=O)OC)C[C@H]3[C@H]1C(=O)N(Cc3ccccc3)C(=O)[C@H]1[C@H]2C (some centres not stated),–,4.61 µM (active)
Cc1ccc(S(=O)(=O)C2(S(=O)(=O)c3ccc(C)cc3)CCCC2)cc1,–,7.31 µM (active)
O=C(O)c1cc([N+](=O)[O-])c(Nc2cccc3ccccc23)c([N+](=O)[O-])c1,-27.4,–
Cc1c(Br)cc(C(=O)N2CCCCCC2)c(C)c1C,-29.8,–
Cc1ccc(NC(=O)c2sccc2C)cc1[N+](=O)[O-],5.4,–
Clc1ccc(-c2cccc3nccn23)cc1,-7.35,–
C[C@H](NC(=O)C1CCN(S(=O)(=O)c2ccccc2)CC1)C(=O)NCc1ccccc1,-11.3,–
O=C(Cc1ccccn1)c1ccc(O)cc1O,-7.64,–
Cc1ccccc1Nc1nc(N)nc(COC(=O)CCC(=O)c2ccc(F)cc2)n1,-18.4,–
Cc1ccc(SCC(=O)c2sc(-c3ccccc3)nc2C)cc1,-15.9,–
O=C(CNCCC1=CCCCC1)Nc1ccccc1N1CCCCCC1,–,20.6 µM (active)
CCCc1c(-c2ccccc2F)ncn1Cc1ccccc1OC,–,1.3 µM (active)
CCCCOc1ccc(C(=O)Nc2cccc(-c3nc4ccccc4o3)c2C)cc1,-29.3,–
COc1ccc(CCNC(=O)Cn2c(=O)n(CC3CCCO3)c(=O)c3ccccc32)cc1OC (configuration not stated),-1.14,–
Cc1ccc(-c2cc(N)n(Cc3cccc(Cl)c3)n2)cc1,-22.3,–
CN(C)c1ccc(-c2nnc(-c3cccnc3)o2)cc1,-14.5,–
Cc1onc(C(=O)Nc2ccc3c(c2)OCO3)c1[N+](=O)[O-],-30.1,–

Structure (SMILES),"activity change, negative = growth inhibition [%]",Potency
C=CCc1cc(C)ccc1OCCCn1ccnc1,-5.81,–
CC(=O)c1ccc(NS(=O)(=O)c2ccc(-c3cc(C)no3)s2)cc1,-24.3,–
Cc1ccccc1N1C(=O)C2ON(c3ccccc3)C(c3ccncc3)C2C1=O (configuration not stated),-6.73,–
O=C(CO/N=C/c1ccc(OC(F)F)cc1)NCc1ccc(F)cc1,-2.12,–
Cc1ccc(NC(=O)Nc2cccnc2)cc1,4.49,–
CCOC(=O)c1c(-c2ccc(-c3ccccc3)cc2)csc1NC(=O)CCC(=O)O,-2.59,–
CN(CCc1ccccc1)C(=O)c1cccc(NC(=O)Cc2cccc(NC(=O)C3CCCN(C(=O)CCc4ccccc4)C3)c2)c1 (configuration not stated),–,14.6 µM (active)
CCOC(=O)c1cc(-c2ccc(OC)c(S(=O)(=O)Nc3ccc(OC)cc3OC)c2)on1,-18,–
COc1ccc(S(=O)(=O)Nc2ccc(O)c(Sc3nc4ccccc4s3)c2)cc1,-15.5,–
Cc1[nH]c2ccccc2c1/C=C(/C#N)C(=O)NC(C)C,-5.2,–
CC(=O)Oc1cc2c(C(=O)NCCN3CCOCC3)c(C)oc2c2ccccc12,–,18.4 µM (active)
COc1cc2c(cc1OC)C(c1ccccc1Br)NC(=O)C2 (configuration not stated),-11.7,–
CCOc1ccc(OCC)c(Nc2nc3ccccc3n3nnnc23)c1,-8.29,–
COc1cc(C(=O)N2CCN(C3CCC(C)CC3)CC2)cc(OC)c1OC (configuration not stated),-24.6,–
CCCCN1C(=O)C(=O)N(CC(=O)Nc2cccc(C(C)=O)c2)C1=O,4.23,–
CC1=C(C(=O)N2CCOCC2)CC(CC(=O)NCCN2CCOCC2)C(=O)N1CCC1=CCCCC1 (configuration not stated),-24.6,–
Cc1cccc(NC(=S)NCCc2ccc(Cl)cc2)c1C,–,18.4 µM (active)
O=C(CCS(=O)(=O)c1ccccc1Cl)Nc1ccc(S(=O)(=O)Nc2ncccn2)cc1,-10.7,–
CCC(C)N(C(=O)COC(=O)C1C(C(=O)OC)=C(C)NC(C)=C1C(=O)OC)C1CCS(=O)(=O)C1 (configuration not stated),0.101,–
COc1ccc(S(=O)(=O)NCC(c2ccc(N(C)C)cc2)N2CCc3ccccc32)cc1OC (configuration not stated),-11.8,–
Cc1nc2ccc(C(=O)N/N=C/c3ccc(O)cc3)cc2[nH]1,4.58,–
CC1(C)C=C2[C@H]3CC[C@@H]4[C@@]5(C)CCC(=O)C(C)(C)[C@@H]5CC[C@@]4(C)[C@]3(C)CC[C@@]2(C(=O)O)CC1,–,5.17 µM (active)
C=CCC[C@@H](CCCCC)OC(=O)/C=C/[C@@H](O)[C@H](O)C[C@H](O)CC=C,–,23.1 µM (active)
O=C(NCCC1CCCCN1S(=O)(=O)c1ccccc1)C(=O)NCC1CCCO1 (configuration not stated),5.7,–
CCc1nnc(NC(=O)CSCc2cc(=O)n3cc(C)sc3n2)s1,-17.7,–

Structure (SMILES),"activity change, negative = growth inhibition [%]",Potency
O=C(Nc1cccc(NC(=O)c2ccccc2[N+](=O)[O-])c1)c1ccccc1Cl,-11.1,–
Cc1ncn(C23CC4CC(CC(O)(C4)C2)C3)n1,2.94,–
O=[N+]([O-])c1ccc(Oc2ccc(F)cc2Br)c2ccncc12,–,18.4 µM (active)
O=C(N[C@@H](Cc1ccccc1)C(=O)OCc1ccccc1)c1nc[nH]c1C(=O)NC1CCNCC1,10.2,–
COc1ccc(-n2nc(C(=O)NCC(=O)N3CCCCCC3)c3ccccc3c2=O)cc1Cl,–,18.4 µM (active)
CCOc1ccc(NS(=O)(=O)c2ccc(OCC(=O)NCCCOC)cc2)cc1,-7.83,–
CCC(=O)NC(NCC1CCCO1)C(Cl)(Cl)Cl (configuration not stated),-12.2,–
O=C(c1ccco1)N1CCN(C(=O)C2CCCN(S(=O)(=O)c3cccc4nsnc34)C2)CC1 (configuration not stated),-28,–
Nc1ncnc2c1cnn2C1CC(O)C(CO)O1 (configuration not stated),14.9,–
Cc1nn(CC(=O)NC2CCCCC2)c(=O)c2cccn12,14.8,–
COc1ccc(C(=O)CSc2nnc(NC(=O)C3CC(=O)N(c4cccc(OC)c4)C3)s2)cc1 (configuration not stated),-23.9,–
CCN1/C(=C/C(=S)Nc2ccccc2)Sc2ccccc21,-77.9,–
Cc1ccn2cc(C(=O)NC3CCN(Cc4ccccc4)CC3)nc2c1,-22.4,–
CCOC(=O)N1CCN(C(=O)c2cn(C)c3ccc(S(=O)(=O)N(CC)CC)cc3c2=O)CC1,-4.93,–
COc1ccccc1C(=O)NC(=S)NC12CC3CC(CC(C3)C1)C2,-23,–
Cc1ccc(NC(=O)CSc2nnc(CNC(=O)c3ccccc3F)o2)cc1Cl,-18,–
N#Cc1ccccc1CN1C(=O)S/C(=C/c2cccn2-c2cccc(C(=O)O)c2)C1=O,-7.91,–
Cc1c(C(=O)NCC2CC2)sc(=O)n1Cc1cccc(F)c1,-13.6,–
COc1ccccc1OCC(=O)Nc1ccccc1C(=O)NC1CC1,17,–
CC(C)NC(=S)N1CCN(S(C)(=O)=O)CC1,2.05,–
Cc1noc(C)c1NC(=O)Nc1cccc2c1O[C@H](CN(C)S(=O)(=O)c1c(C)noc1C)[C@@H](C)CN([C@H](C)CO)C2=O,13.3,–
C[C@]12CCC(=O)C=C1C=CC1C2CC[C@@]2(C)C1CC[C@@]21CCC(=O)O1 (some centres not stated),–,20.6 µM (active)

# Source: PubChem BioAssay AID686979 (National Center for Advancing Translational Sciences (NCATS), 2013)
